# Assay results from the supplement of paper PMC8007513.
# Structures can show the parent of a compound that is named as a salt. ± gives the standard error. The whole screen tested about 1,300 compounds, of which about 75 (6%) showed an effect of 50% or more. Only a selection was taken, and strong results are over-represented in it overall.
# Test system: Trichoderma virens ATCC 9645
# Test: growth yield (OD600) relative to untreated control; higher = less growth inhibition
# Settings: compound concentration: 100 uM
# In short: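 Plates were read for OD600 at 40 h and 72 h after Trichoderma virens ATCC 9645 spores (15,000 spores ml^−1 in potato dextrose broth) were grown at 30 °C with library compounds at 100 μM final, with or without a biocide at 200 ng ml^−1. Growth is stated relative to the control with neither agent, as the mean of duplicate screens.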
SMILES,growth yield (40 h),growth yield (72 h)
"CNCC(O)c1ccc(O)cc1 (racemic) [(+,-)-Synephrine]",105 ± 4.3%,100 ± 2.3%
O=C([O-])c1ccccc1-c1c2cc(Br)c(=O)cc-2oc2[c]([Hg+])c([O-])c(Br)cc12.[Na+].[Na+].[OH-] [Merbromin],2.54 ± 0.95%,2.2 ± 0.94%
CCN(CC)C(C)C(=O)c1ccccc1 (stereo not given) [Amfepramone hydrochloride],102 ± 3%,99 ± 3.1%
CCNCC(O)c1cccc(O)c1 (stereo not given) [Etilefrine hydrochloride],105 ± 3%,103.1 ± 0.94%
CC[C@H](C)[C@H]1O[C@]2(C=C[C@@H]1C)C[C@@H]1C[C@@H](C/C=C(\C)[C@@H](O[C@H]3C[C@H](OC)[C@@H](O[C@H]4C[C@H](OC)[C@@H](O)[C@H](C)O4)[C@H](C)O3)[C@@H](C)/C=C/C=C3\CO[C@@H]4[C@H](O)C(C)=C[C@@H](C(=O)O1)[C@]34O)O2.CO[C@H]1C[C@H](O[C@H]2[C@H](C)O[C@@H](O[C@@H]3/C(C)=C/C[C@@H]4C[C@@H](C[C@]5(C=C[C@H](C)[C@@H](C(C)C)O5)O4)OC(=O)[C@@H]4C=C(C)[C@@H](O)[C@H]5OC/C(=C\C=C\[C@@H]3C)[C@]54O)C[C@@H]2OC)O[C@@H](C)[C@@H]1O [Avermectin B1],107 ± 5.6%,105 ± 2.3%
Oc1cc(Cl)ccc1Oc1ccc(Cl)cc1Cl [Triclosan],6.99 ± 4.1%,3.25 ± 0.1%
CCCCCC[C@H]1C(=O)O[C@H](C)[C@H](NC(=O)c2cccc(NC=O)c2O)C(=O)O[C@@H](C)[C@@H]1OC(=O)CC(C)C [Antimycin A],27.5 ± 1.1%,49.6 ± 2.6%
O=C(CCCN1CCC(n2c(=O)[nH]c3ccccc32)CC1)c1ccc(F)cc1 [Benperidol],102 ± 5.2%,99.9 ± 7.2%
"NCC(CC(=O)O)c1ccc(Cl)cc1 (racemic) [Baclofen (R,S)]",105 ± 4.1%,105 ± 4.7%
"CC(=O)OCC1=C(C(=O)O)N2C(=O)[C@@H](N)[C@H]2SC1 [Cephalosporanic acid, 7-amino]",105 ± 5.7%,107 ± 6.2%
NC(=O)OCCCc1ccccc1 [Phenprobamate],104 ± 6.3%,101 ± 4.6%
C#CCN(C)[C@H](C)Cc1ccccc1 [Selegiline hydrochloride],102 ± 1.4%,104 ± 5%
CN[C@@H]1[C@@H](O)[C@@H](O[C@@H]2[C@@H](O)[C@H](O[C@H]3O[C@H](CN)CC[C@H]3N)[C@@H](N)C[C@H]2N)OC[C@]1(C)O.CN[C@@H]1[C@@H](O)[C@@H](O[C@@H]2[C@@H](O)[C@H](O[C@H]3O[C@H]([C@@H](C)N)CC[C@H]3N)[C@@H](N)C[C@H]2N)OC[C@]1(C)O.CN[C@@H]1[C@@H](O)[C@@H](O[C@@H]2[C@@H](O)[C@H](O[C@H]3O[C@H]([C@@H](C)NC)CC[C@H]3N)[C@@H](N)C[C@H]2N)OC[C@]1(C)O [Gentamicine sulfate],101%,97.3%
CCCC(C)C1(CC)C(=O)NC(=O)NC1=O (stereo not given) [Pentobarbital],101.3 ± 0.95%,102 ± 1.7%
C[C@@H]1C[C@@H]([C@H](O)CC2CC(=O)NC(=O)C2)C(=O)[C@@H](C)C1 [Cycloheximide],46.7 ± 7.3%,75.5 ± 5.5%
COc1cccc(C2(O)CCCCC2CN(C)C)c1 (stereo not given) [Tramadol hydrochloride],101 ± 1.3%,99.8 ± 2.1%
CC1OC(OC2/C=C/C=C/C=C/C=C/CC/C=C/C=C/[C@H](C)[C@@H](O)[C@@H](C)[C@H](C)OC(=O)CC(O)CC(O)CC(O)CCC(O)C(O)C[C@]3(O)CC(O)C(C(=O)O)C(C2)O3)C(O)C(N)C1O (stereo not given in full) [Nystatine],97.4 ± 5.6%,107.3 ± 0.94%
CCC(=O)O[C@@](Cc1ccccc1)(c1ccccc1)[C@@H](C)CN(C)C [Levopropoxyphene napsylate],106 ± 2.9%,103 ± 3.4%
C=CCC1(CC(C)C)C(=O)NC(=O)NC1=O [Butalbital],98.2%,96.5%
C[C@]12C/C(=C/O)C(=O)C[C@@H]1CC[C@@H]1[C@@H]2CC[C@@]2(C)[C@H]1CC[C@]2(C)O [Oxymetholone],96.9 ± 9.2%,91.5 ± 4.8%
